Measured values published in PubChem BioAssay AID720513 (Broad Institute, 2013).
Out of some 2,100 compounds screened, about 480 (23%) were called active. Another 5% or so got no clear call; they are omitted.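 How the source made its calls: active means fitted curve reaches 40% activation at or below the top valid concentration, in every replicate test; inconclusive means replicate tests disagree on the call; inactive means the rest, including activity in the opposite direction.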 Only a sample is shown. Results with a measured potency or affinity are listed apart.

assay: PGC1a acetylation increase, cellular AlphaLISA – cell-based, cherry-picked samples, set 6, dose response (AID 720513); conditions: U2OS PGC1a acetylation AlphaLISA, overnight, 0 = neutral, -100 = inhibitor control; series mostly up to 19.5 µM; activation (acetylation increase): at the top concentration;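 further: cells made to overexpress flag tagged PGC1a plus GCN5 acetyltransferase by viral infection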

Activation (acetylation increase), inactive:
CC1CN(C(=O)COC(=O)[C@@H]2CC(O)CN2S(=O)(=O)c2ccc3c(c2)OCCO3)CC(C)O1 (stereo not given in full) 8.73%, CCn1c(C)c(C)c2cc(C(=O)NCCN3CCOCC3)ccc21 -19.1%, CN1C(C(=O)Nc2ccccn2)=C(O)c2sc(Cl)cc2S1(=O)=O 9.35%, CO[C@H]1CN(C)C(=O)c2cc(NS(C)(=O)=O)ccc2OC[C@H](C)N(C(=O)NC(C)C)C[C@H]1C 19.4%, C[C@@H]1CN([C@@H](C)CO)S(=O)(=O)c2ccc(C#CC3CCCCC3)cc2O[C@H]1CN(C)Cc1cccnc1 -47.2%, CN1CCN2c3ncccc3Cc3ccccc3[C@@H]2C1 11.6%, Fc1ccc(/C=C2\CCCC3=C2Nc2ncnn2C3c2ccc(F)cc2)cc1 (stereo not given) -95.2%, CC(C)(C)NS(=O)(=O)c1ccc(CCC(=O)N2CCOCC2)cc1 0.217%, CCC(=O)N[C@H]1CC[C@H](CCNC(=O)Nc2ccc(C(F)(F)F)cc2)O[C@H]1CO -29.5%, COc1cccc(CN2C[C@@H]3N[C@H](C2)C3c2ccc(-c3ccccc3OC)cc2)c1 (stereo not given in full) -2.92%, COc1cc(CN2C[C@@H]3N[C@H](C2)C3c2ccc(-c3ccccc3C)cc2)cc(OC)c1 (stereo not given in full) -95.4%, CC(C)c1ccc(-c2nnn(CC(=O)N3CCCCC3)n2)cc1 -13%, Cc1ccc(S(=O)(=O)N2CCCC2)cc1C(=O)O -7.65%, CN(C)CCCN(C(=O)CCOc1ccccc1)c1nc2ccc(F)cc2s1 -99%, CC(C)NC(=O)N(C)C[C@H]1Oc2c(NS(=O)(=O)c3cn(C)cn3)cccc2C(=O)N([C@@H](C)CO)C[C@@H]1C 16.2%, C[C@@H]1CN([C@@H](C)CO)C(=O)c2c(c3ccccc3n2C)-c2ccccc2CO[C@H]1CN(C)S(=O)(=O)c1ccsc1 -6.93%, CC(C)[C@H](C)NC(=O)N(C)C[C@@H]1OCc2ccccc2-c2ccccc2C(=O)N([C@@H](C)CO)C[C@H]1C 15.2%, CC(C)CC#Cc1cnc2c(c1)C(=O)N([C@@H](C)CO)C[C@@H](C)[C@H](CN(C)C(=O)c1ccccc1)O2 -31.3%, CCN(C(=O)COC(=O)/C=C/c1cccc(Cl)c1)c1c(N)n(Cc2ccccc2)c(=O)[nH]c1=O -4.91%, Clc1ccccc1OCCCCN1CCCC1 -20.9%, CO[C@H]1CN(C)C(=O)c2cc(NS(C)(=O)=O)ccc2OC[C@@H](C)N(C(=O)CC2CC2)C[C@H]1C -18.1%, CCOC(=O)CSc1nccc(N(C)C)c1C#N 4.27%, O=C(OCc1cnc(Cl)s1)c1cccs1 11.2%, CC(NCc1cccs1)C(=O)NC1CCCCC1 (stereo not given) -2.99%, CO[C@@H]1CN(C)C(=O)c2ccc(NC(=O)c3ccc(Oc4ccccc4)cc3)cc2OC[C@@H](C)N(C(C)=O)C[C@H]1C -36.3% [at 21 µM], COc1ccc(S(=O)(=O)N(C)C[C@H]2Oc3ccc(NC(=O)CCN4CCOCC4)cc3C(=O)N([C@@H](C)CO)C[C@@H]2C)cc1 4.36% [at 21 µM], CSCC[C@H](NC(=O)c1ccc(Br)o1)c1nnc2ccccn12 -1.9%, O=C(Nc1ccc([N+](=O)[O-])cn1)c1ccc(Br)o1 -6.47%, CC(=O)N(C)C[C@@H]1Oc2cc(-c3ccc(F)cc3)ccc2S(=O)(=O)N([C@H](C)CO)C[C@H]1C 35.3%, C[C@@H]1CN([C@@H](C)CO)C(=O)c2cccc(NC(=O)C3CCCCC3)c2O[C@@H]1CN(C)CC1CCCCC1 14.1%, COc1cc(NC(=O)c2[nH]cnc2C(N)=O)cc(C(=O)Nc2cccc(C(F)(F)F)c2)c1 -110%, O=C(Nc1cccc(Cl)c1)c1cncn1-c1ccc(F)cc1 4.8%, COc1cnc(-c2ccccn2)nc1Sc1ccc(C)cc1 26.8%, CCOC(=O)C1(Cc2cccc(Cl)c2)CCCN(C(=O)c2cccnc2)C1 (stereo not given) -5.9%, C[C@H]1CCCCO[C@@H](CN(C)C(=O)c2ccccc2)[C@@H](C)CN([C@@H](C)CO)C(=O)c2cc(NC(=O)Nc3ccc(F)cc3)ccc2O1 7.64%, C[C@H]1CN([C@@H](C)CO)C(=O)c2cc(C#Cc3ccc(F)cc3)cnc2O[C@@H]1CN(C)C(=O)Nc1ccc(F)cc1 -7.59% [at 21 µM], C[C@H]1CN([C@@H](C)CO)C(=O)c2cc(-c3cncnc3)cnc2O[C@@H]1CN(C)C(=O)c1cccc(F)c1 25.1%, C[C@H]1CN([C@@H](C)CO)C(=O)CCCn2nncc2CO[C@@H]1CN(C)C(=O)c1ccc(N2CCN(C)CC2)cc1 5.03%, C[C@@H]1CN([C@@H](C)CO)C(=O)c2cc(NS(C)(=O)=O)ccc2O[C@@H](C)CCCCO[C@H]1CN(C)C(=O)Nc1ccc(F)cc1 36.6%, C[C@@H]1CN([C@H](C)CO)C(=O)c2cccc(NC(=O)c3nc4ccccc4s3)c2O[C@@H]1CN(C)C(=O)Nc1ccc(F)cc1 4.4%, CCOC(=O)CN1C(=N)N(c2nc(NC(C)C)nc(OC)n2)CC1=O 15%, CC1CCc2sc(C(=O)Nc3nnc(SCc4ccc(F)cc4)s3)cc2C1 (stereo not given) 2.39%, CCc1ccc(-c2cn3nc(-c4ccccc4)cnc3n2)cc1 8.74%, COCC(=O)Nc1ccc2c(c1)OC[C@H](C)N(C(=O)c1ccccc1F)C[C@H](C)[C@H](OC)CN(C)C2=O 20.8%, OC[C@@H]1[C@H](c2ccc(/C=C/c3ccccc3)cc2)[C@H]2CN(CCC(F)(F)F)CCCCN12 -58.3%, CCCCOc1ccc(CNC(=O)NS(=O)(=O)c2ccc(OCC(C)C)cc2)cc1 3.8%, CC(C)C#Cc1ccc2c(c1)O[C@@H](CN(C)Cc1ccccc1)[C@@H](C)CN([C@@H](C)CO)S2(=O)=O -67.6%, COc1ccc(-c2nc3ccccc3c(=O)o2)cc1OC -30.4%, COc1ccc(-c2cc(C(=O)O)[nH]n2)cc1OC -8.64% [at 10 µM], Cc1ccc(C(=O)N2CCN(c3ncccn3)CC2)cc1 25.8%, O=C(Nc1ccc(N2CCN(Cc3ccccc3F)CC2)cc1)c1ccc([N+](=O)[O-])o1 -102%, N#Cc1cc(Oc2cccc3cccnc23)c(-n2nnc3ccccc32)cc1C#N -29.1%, O=C1CN(S(=O)(=O)Cc2ccccc2)C[C@@H]2[C@@H](c3ccc(C#Cc4cccc(F)c4)cc3)[C@@H](CO)N12 -26.7%, COC(=O)c1ccc(OC)c(OC2CCCC2)c1 6.85%, N#Cc1ccc(-c2ccc([C@@H]3[C@H]4CNC[C@@H]3N4Cc3ccc4c(c3)OCO4)cc2)cc1 -65%
